Assay results reported in PubChem BioAssay.
Active and inactive are the calls of the source.

Columns and labels:
[1] = binders of probe aFSTL3 on microarray, primary screen, stem cell growth factor project, biochemical, small-molecule microarray, fluorescence 635/667 (AID 1064); conditions: higher = more signal;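 also: measures binding of the biotinylated anti-FSTL3 antibody to printed compounds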
[2] = binders from COS7 lysate, DM2A8 probe, primary screen, torsin A project, cell lysate, small-molecule microarray, fluorescence 635/667 (AID 1065); conditions: higher = more signal, COS7 lysate expressing mutant human TOR1A
[3] = binders of probe aFGF2 on microarray, primary screen, stem cell growth factor project, biochemical, small-molecule microarray, fluorescence 635/667 (AID 1067); conditions: higher = more signal;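 also: measures binding of biotinylated aFGF2 protein to printed compounds on slides; z-score merges feature fluorescence and signal-to-noise across triplicate slides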
[4] = binders of probe aFGF10 on microarray, primary screen, stem cell growth factor project, biochemical, small-molecule microarray, fluorescence 635/667 (AID 1071); conditions: higher = more signal;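 also: score merges 667 nm spot intensity and signal to noise from triplicate slides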
[5] = biological target: Neurogenic locus notch homolog protein 2 (Homo sapiens) (UniProt Q04721); assay: Notch2 binders on small-molecule microarrays, primary screen, biochemical, small-molecule microarray, 635 nm fluorescence, stem cell growth factors (AID 1073); conditions: Notch2 binding, higher = more signal
[6] = biological target: Pro-neuregulin-1, membrane-bound isoform (Homo sapiens) (UniProt Q02297); assay: NRG1 binders on small-molecule microarrays, primary screen, psychiatric disease protein project, biochemical, small-molecule microarray, fluorescence 635/667 (AID 1075); conditions: NRG1 binding, 635 nm fluorescence, higher = more signal;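 also: score combines 667 nm spot fluorescence with signal to noise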
Sequence of Pro-neuregulin-1, membrane-bound isoform (Homo sapiens) (Q02297 whole entry, looked up, the tested form may be a part, canonical isoform): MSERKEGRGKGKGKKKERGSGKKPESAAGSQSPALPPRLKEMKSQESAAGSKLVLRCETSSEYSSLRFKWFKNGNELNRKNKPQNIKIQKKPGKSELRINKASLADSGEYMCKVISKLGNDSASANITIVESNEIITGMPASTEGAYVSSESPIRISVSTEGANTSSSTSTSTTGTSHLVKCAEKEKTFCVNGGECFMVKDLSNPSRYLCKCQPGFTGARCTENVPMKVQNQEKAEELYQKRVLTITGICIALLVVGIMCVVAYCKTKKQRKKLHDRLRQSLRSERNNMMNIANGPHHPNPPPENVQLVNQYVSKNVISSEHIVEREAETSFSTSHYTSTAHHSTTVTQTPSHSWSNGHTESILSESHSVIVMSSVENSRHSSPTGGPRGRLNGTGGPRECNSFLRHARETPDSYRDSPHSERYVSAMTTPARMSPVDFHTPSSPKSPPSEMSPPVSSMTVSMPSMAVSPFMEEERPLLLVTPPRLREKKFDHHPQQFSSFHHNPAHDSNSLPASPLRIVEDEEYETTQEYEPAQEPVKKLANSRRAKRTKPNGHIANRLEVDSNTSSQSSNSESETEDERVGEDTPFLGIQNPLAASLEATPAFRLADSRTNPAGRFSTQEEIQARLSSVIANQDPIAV

[7] = test system: Neuregulin-1 EGF-like domain; assay: binders of neuregulin-1 EGF-like domain, primary screen, biochemical, small-molecule microarray, 635 nm fluorescence (AID 1081); conditions: small-molecule microarray binding, higher = more signal;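 also: binding of the protein to compounds printed on small-molecule microarray slides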
[8] = FRG1 promoter luciferase signal modulators, primary screen, FRG1 inhibition for FSHD, cell-based, C2C12 myotubes, firefly/Renilla luciferase, luminescence (AID 1084); conditions: higher = more signal, called active from +8 up or from −8 down
[9] = binders of probe aFST on microarray, primary screen, stem cell growth factor project, biochemical, small-molecule microarray, fluorescence 635/667 (AID 1086); conditions: higher = more signal;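 also: score merges 667 nm fluorescence with signal-to-noise of each printed compound spot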
[10] = binders of probe aHhip on microarray, primary screen, stem cell growth factor project, biochemical, small-molecule microarray, fluorescence 635/667 (AID 1087); conditions: higher = more signal;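 also: score merges spot fluorescence at 667nm with spot signal to noise ratio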
[11] = test system: PRMT1 (protein arginine N-methyltransferase 1); assay: PRMT1 binders on small-molecule microarrays, primary screen, biochemical, small-molecule microarray, 635 nm fluorescence (AID 1088); conditions: small-molecule microarray binding, higher = more signal;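 also: binding of Prmt1 protein to compounds spotted on small-molecule microarray slides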
[12] = yeast growth modulation, basal conditions, primary screen, YJM789 clinical isolate, OD600, 24 h (AID 1089);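 also: growth of clinical yeast isolate S. cerevisiae YJM 789 seeded 1000 cells per well; test concentration not given here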; conditions: S. cerevisiae YJM789 growth, higher = more signal, called active from +8 up or from −8 down
[13] = fission yeast growth modulation, primary screen, strain 972, OD600, 24 h, no modulator (AID 1090);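 also: basal condition with compound alone and no growth modifier present; test concentration not given here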; conditions: S. pombe 972 growth, higher = more signal, called active from +8 up or from −8 down
[14] = S. cerevisiae growth modulation with rapamycin, primary screen, strain BY4716, OD600, 96 h (AID 1091); conditions: higher = more signal, called active from +8 up or from −8 down; also: test concentration not given here
[15] = biological target: Torsin-1A-interacting protein 2 (Homo sapiens) (UniProt Q8NFQ8); assay: LULL1 binders on small-molecule microarray, primary screen, cell lysate, human LULL1 lysate, 635/667 nm fluorescence (AID 1092); conditions: hLULL1 lysate binding, 635 nm fluorescence, higher = more signal;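 also: probe is lysate of COS7 cells overexpressing human LULL1; score merges per-feature 667 nm fluorescence with signal-to-noise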
Sequence of Torsin-1A-interacting protein 2 (Homo sapiens) (Q8NFQ8 whole entry, looked up): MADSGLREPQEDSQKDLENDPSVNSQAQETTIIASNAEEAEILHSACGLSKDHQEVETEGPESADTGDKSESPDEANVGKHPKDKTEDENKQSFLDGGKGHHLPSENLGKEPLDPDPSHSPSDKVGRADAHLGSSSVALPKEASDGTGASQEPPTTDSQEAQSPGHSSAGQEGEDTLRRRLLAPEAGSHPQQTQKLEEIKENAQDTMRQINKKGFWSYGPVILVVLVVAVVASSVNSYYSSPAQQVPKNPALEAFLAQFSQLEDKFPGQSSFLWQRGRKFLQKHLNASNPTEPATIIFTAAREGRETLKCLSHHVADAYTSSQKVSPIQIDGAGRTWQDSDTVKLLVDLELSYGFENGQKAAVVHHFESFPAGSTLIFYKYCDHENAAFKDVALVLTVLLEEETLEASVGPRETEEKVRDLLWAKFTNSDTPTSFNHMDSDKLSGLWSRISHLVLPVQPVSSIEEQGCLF

[16] = E. coli growth modulation, two-sided OD650, primary screen, E. coli filamentation project, strain DRC41, 24 h (AID 1093); conditions: OD650, 24 h, higher = more signal, called active from +8 up or from −8 down;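 also: MC1000 strain lacking acrAB efflux and sulA so SOS filamentation is blocked; test concentration not given here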
[17] = small-molecule microarray binders of probe aLefty2, primary screen, biochemical, biotinylated probe, 635/667 nm fluorescence (AID 1094); conditions: higher = more signal;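 also: score merges spot fluorescence near 667 nm with spot signal-to-noise ratio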
[18] = test system: Noggin (protein binding on small-molecule microarray); assay: Noggin binders on small-molecule microarray, primary screen, biochemical, 635/667 nm fluorescence (AID 1095); conditions: 635 nm fluorescence, higher = more signal;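 also: score merges 667 nm feature fluorescence with signal to noise over triplicate slides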
[19] = biological target: Neurogenic locus notch homolog protein 3 (Homo sapiens) (UniProt Q9UM47); assay: NOTCH3 binders on small-molecule microarray, primary screen, biochemical, 635/667 nm fluorescence (AID 1096); conditions: NOTCH3 binding, 635 nm fluorescence, higher = more signal
Sequence of Neurogenic locus notch homolog protein 3 (Homo sapiens) (Q9UM47 whole entry, looked up): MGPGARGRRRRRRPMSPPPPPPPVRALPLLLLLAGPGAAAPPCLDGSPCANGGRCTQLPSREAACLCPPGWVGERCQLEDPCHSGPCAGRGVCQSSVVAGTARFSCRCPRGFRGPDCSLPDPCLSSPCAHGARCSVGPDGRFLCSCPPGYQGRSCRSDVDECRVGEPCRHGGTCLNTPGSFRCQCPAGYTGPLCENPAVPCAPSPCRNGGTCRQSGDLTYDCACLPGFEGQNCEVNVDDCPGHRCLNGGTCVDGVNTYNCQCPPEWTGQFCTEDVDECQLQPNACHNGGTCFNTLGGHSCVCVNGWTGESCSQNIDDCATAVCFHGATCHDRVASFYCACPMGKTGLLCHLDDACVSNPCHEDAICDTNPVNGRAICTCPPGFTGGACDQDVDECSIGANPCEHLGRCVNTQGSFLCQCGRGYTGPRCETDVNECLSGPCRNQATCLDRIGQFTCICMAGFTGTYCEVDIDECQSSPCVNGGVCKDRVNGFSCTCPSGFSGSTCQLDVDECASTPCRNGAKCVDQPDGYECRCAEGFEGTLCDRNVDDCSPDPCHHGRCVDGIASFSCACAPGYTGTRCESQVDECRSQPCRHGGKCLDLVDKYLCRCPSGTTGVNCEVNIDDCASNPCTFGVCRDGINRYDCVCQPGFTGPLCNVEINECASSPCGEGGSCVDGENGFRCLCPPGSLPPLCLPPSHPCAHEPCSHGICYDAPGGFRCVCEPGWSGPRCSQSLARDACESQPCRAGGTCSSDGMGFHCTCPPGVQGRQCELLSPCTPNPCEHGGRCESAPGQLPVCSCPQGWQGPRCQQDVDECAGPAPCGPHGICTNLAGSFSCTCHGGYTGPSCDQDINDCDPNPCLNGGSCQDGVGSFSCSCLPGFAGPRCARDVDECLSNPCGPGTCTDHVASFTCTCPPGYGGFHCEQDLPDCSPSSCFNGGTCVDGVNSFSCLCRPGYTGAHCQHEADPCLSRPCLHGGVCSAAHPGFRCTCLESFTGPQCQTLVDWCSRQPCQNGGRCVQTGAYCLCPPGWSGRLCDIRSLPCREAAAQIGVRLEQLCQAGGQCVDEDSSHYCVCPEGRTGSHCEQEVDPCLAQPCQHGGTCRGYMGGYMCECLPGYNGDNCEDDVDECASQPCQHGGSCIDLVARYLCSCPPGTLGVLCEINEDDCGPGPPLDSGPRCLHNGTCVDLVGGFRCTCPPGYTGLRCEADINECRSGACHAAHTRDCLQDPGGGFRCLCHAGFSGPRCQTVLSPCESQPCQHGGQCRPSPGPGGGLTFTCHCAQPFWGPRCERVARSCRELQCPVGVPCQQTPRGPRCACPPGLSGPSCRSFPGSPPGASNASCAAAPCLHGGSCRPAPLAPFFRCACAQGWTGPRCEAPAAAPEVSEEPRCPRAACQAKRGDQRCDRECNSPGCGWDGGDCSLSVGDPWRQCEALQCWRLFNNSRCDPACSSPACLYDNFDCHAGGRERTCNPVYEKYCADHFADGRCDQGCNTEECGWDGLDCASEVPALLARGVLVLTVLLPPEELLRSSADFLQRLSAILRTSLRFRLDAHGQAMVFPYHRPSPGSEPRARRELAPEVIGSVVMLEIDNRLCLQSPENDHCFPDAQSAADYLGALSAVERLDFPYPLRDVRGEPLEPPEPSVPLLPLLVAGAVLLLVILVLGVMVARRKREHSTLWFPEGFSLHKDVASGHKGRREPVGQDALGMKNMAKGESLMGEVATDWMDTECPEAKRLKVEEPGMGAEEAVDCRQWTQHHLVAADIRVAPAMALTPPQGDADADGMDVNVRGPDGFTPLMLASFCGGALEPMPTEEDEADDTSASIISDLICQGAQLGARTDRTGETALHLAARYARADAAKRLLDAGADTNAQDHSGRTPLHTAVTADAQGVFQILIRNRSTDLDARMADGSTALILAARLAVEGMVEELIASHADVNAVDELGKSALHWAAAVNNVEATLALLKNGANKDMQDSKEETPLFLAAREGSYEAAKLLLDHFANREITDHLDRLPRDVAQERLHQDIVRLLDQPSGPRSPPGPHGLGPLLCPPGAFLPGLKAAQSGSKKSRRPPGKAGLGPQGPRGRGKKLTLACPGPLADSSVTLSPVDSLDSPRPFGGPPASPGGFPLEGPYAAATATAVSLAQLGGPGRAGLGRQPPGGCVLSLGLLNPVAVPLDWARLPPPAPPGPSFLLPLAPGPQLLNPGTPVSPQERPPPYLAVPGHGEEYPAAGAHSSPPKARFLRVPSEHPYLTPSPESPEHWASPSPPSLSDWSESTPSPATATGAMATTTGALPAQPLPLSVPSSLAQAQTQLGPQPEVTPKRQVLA

[20] = small-molecule microarray binders of probe aEGFR, primary screen, biochemical, biotinylated probe, 635/667 nm fluorescence (AID 1097); conditions: higher = more signal;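 also: probe is a biotinylated anti-EGFR antibody binding compounds printed on slides; score combines fluorescence near 667 nm and signal to noise of each spot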

Compound	composite z-score [1]	composite z-score [2]	composite z-score [3]	composite z-score [4]	composite z-score [5]	composite z-score [6]	composite z-score [7]	z-score [8]	composite z-score [9]	composite z-score [10]	composite z-score [11]	z-score [12]	z-score [13]	z-score [14]	composite z-score [15]	z-score [16]	composite z-score [17]	composite z-score [18]	composite z-score [19]	composite z-score [20]
COc1ccc(CCNC(=O)[C@@]2(C)c3ccccc3C(=O)N(Cc3ccccc3)[C@H]2c2ccc(CO)cc2)cc1	-0.277	1.25	0.0626	0.299	1.24	1.67	1.44	-3.66 (inactive)	0.851	0.0286	1.53	-1.25 (inactive)	-1.1 (inactive)	-0.648 (inactive)	3.05	-0.0282 (inactive)	0.166	1.33	1.07	0.0192
CCCC[C@H]1OB(O)C[C@H]2C1=C(C)Cn1c(=O)n(-c3ccccc3)c(=O)n12	-0.396	0.383	-0.116	0.365	0.585	-0.0946	0.129	-0.127 (inactive)	0.292	-0.0237	0.414	0.585 (inactive)	1.19 (inactive)	0.261 (inactive)	0.262	-0.314 (inactive)	-0.119	0.688	0.37	-0.113
[N-]=[N+]=NCc1ccccc1[C@@H]1OC(c2ccc(OCCCO)cc2)=N[C@]1(Cc1ccccc1)C(=O)O	0.221	0.163	0.0909	1.04	0.526	1.57	1.25	2.29 (inactive)	0.461	-0.0581	1.54	0.452 (inactive)	-1.11 (inactive)	-0.486 (inactive)	3.2	0.652 (inactive)	0.0769	-0.0061	0.315	0.271
CCN(CC)c1ccc(N2CC=CC34O[C@@H]5/C=C\CCC(C)OC(=O)C5[C@H]3C(=O)N(CCCCCCO)[C@@H]4C2=O)cc1 (stereo not given in full)	0.142	0.19	-0.0766	0.69	-0.498	0.374	1.4	0.316 (inactive)	-0.32	0.0373	-0.661	-0.13 (inactive)	-0.147 (inactive)	0.252 (inactive)	0.989	0.477 (inactive)	-0.204	-0.668	-0.318	-0.21
C=CCC(OC(C)=O)[C@@H]1[C@@H](N(Cc2ccc(-c3ccccc3)cc2)C(=O)c2ccc(C)cc2)c2cc(OCCCO)ccc2N1C(=O)Cc1ccc(OC)cc1 (stereo not given in full)	-0.0305	0.0667	-0.078	0.27	-0.0045	-0.369	-0.453	-1.32 (inactive)	0.255	-0.0994	1.1	-2.3 (inactive)	-1.13 (inactive)	-0.713 (inactive)	0.178	1.26 (inactive)	-0.166	0.0438	0.338	-0.109
C=CCNC(=O)[C@@H]1[C@H]2C(=O)O[C@H](c3ccccc3)[C@H](c3ccccc3)N2[C@H](c2ccccc2OCCO)[C@@]12C(=O)N(C(=O)OCCOC)c1ccc(C#CCC(C(=O)OC)C(=O)OC)cc12	2.39	0.691	0.605	1.16	1.6	2.26	1.31	0.847 (inactive)	3.09	0.856	1.53	1.38 (inactive)	2.06 (inactive)	6.46 (inactive)	3.56	0.221 (inactive)	0.891	1.9	1.07	0.573
CC(=O)NCCCC[C@@H]1NC(=O)[C@@H]2C[C@H](C(=O)NCCCCCC[N+](C)(C)C)[C@H](c3cccc(OCCO)c3)N2C1=O	-0.0722	1.23	-0.0098	0.498	0.0496	1.52	1.35	3.12 (inactive)	0.715	-0.0296	1.54	0.801 (inactive)	0.385 (inactive)	1.1 (inactive)	2.46	-0.104 (inactive)	0.0283	1.03	1.02	-0.115
COC(=O)[C@@]1(Cc2ccccc2)[C@H]2c3cc(C(=O)N(C)C)n(Cc4cc(F)c(F)c(F)c4)c3C[C@H]2CN1C(=O)c1ccccc1	0.683	-0.166	0.117	1.23	1.68	2.02	1.16	1.47 (inactive)	0.437	0.776	0.664	0.103 (inactive)	1.52 (inactive)	0.405 (inactive)	3.22	-0.832 (inactive)	0.461	0.137	1.04	0.218
COC(=O)[C@@]1(Cc2ccc(OC)cc2)[C@H]2c3cc(C(=O)N4CCCC4)n(CCN4CCOCC4)c3C[C@H]2CN1C(=O)c1ccccc1	2.56	0.553	1.01	1.47	1.59	2.23	1.37	0.877 (inactive)	2.71	3.48	0.57	-0.674 (inactive)	1.15 (inactive)	-1.32 (inactive)	3.66	-0.22 (inactive)	1.73	0.398	0.937	1.23
NC(=O)[C@]1(Cc2ccccc2)N=C(c2ccc(OCCCO)cc2)O[C@@H]1c1ccccc1	0.207	-0.911	0.0121	0.161	1.15	1.59	1.12	-0.573 (inactive)	0.503	-0.214	0.588	-0.94 (inactive)	-1.17 (inactive)	-0.314 (inactive)	3.54	-0.351 (inactive)	0.0781	-0.165	0.658	0.0182
